The supplement of paper PMC11001985

compound: C#CCNC(=O)CCSSCCC(=O)NCCc1ccc(C=O)c(C=O)c1; test: lysine labeling ratio R10:1 (500 µM / 50 µM probe), SILAC-ABPP in living cells; higher = lower intrinsic lysine reactivity toward the probe, active = 2 or less; details: HeLa; probe concentrations 500 vs 50 µM
Summary of the method: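 In PBS at room temperature, living HeLa cells grown with SILAC light or heavy labels were treated with 50 µM or 500 µM of an alkyne-tagged, disulfide-linked lysine probe, with label swaps in both directions. Analysis was by LC-MS/MS on a TIMS-TOF Pro after click to biotin-azide, neutravidin capture and DTT release. For each lysine, R is the median across forward and reverse replicates of the filtered median high-probe/low-probe MS1 peptide ratio, capped at 20.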

Chain of UniProt P60842 (P60842 whole entry): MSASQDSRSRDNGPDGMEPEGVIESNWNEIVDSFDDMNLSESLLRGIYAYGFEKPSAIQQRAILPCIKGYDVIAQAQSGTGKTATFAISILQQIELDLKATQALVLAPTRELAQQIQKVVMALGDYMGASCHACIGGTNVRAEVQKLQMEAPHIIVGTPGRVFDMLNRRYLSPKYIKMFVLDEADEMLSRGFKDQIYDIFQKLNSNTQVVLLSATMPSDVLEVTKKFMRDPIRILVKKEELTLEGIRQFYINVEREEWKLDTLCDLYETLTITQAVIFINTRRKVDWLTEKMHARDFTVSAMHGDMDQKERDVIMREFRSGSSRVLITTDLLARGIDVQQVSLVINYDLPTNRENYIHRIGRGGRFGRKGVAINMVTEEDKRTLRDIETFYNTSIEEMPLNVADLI
Chain of UniProt Q9Y490 (Q9Y490 whole entry): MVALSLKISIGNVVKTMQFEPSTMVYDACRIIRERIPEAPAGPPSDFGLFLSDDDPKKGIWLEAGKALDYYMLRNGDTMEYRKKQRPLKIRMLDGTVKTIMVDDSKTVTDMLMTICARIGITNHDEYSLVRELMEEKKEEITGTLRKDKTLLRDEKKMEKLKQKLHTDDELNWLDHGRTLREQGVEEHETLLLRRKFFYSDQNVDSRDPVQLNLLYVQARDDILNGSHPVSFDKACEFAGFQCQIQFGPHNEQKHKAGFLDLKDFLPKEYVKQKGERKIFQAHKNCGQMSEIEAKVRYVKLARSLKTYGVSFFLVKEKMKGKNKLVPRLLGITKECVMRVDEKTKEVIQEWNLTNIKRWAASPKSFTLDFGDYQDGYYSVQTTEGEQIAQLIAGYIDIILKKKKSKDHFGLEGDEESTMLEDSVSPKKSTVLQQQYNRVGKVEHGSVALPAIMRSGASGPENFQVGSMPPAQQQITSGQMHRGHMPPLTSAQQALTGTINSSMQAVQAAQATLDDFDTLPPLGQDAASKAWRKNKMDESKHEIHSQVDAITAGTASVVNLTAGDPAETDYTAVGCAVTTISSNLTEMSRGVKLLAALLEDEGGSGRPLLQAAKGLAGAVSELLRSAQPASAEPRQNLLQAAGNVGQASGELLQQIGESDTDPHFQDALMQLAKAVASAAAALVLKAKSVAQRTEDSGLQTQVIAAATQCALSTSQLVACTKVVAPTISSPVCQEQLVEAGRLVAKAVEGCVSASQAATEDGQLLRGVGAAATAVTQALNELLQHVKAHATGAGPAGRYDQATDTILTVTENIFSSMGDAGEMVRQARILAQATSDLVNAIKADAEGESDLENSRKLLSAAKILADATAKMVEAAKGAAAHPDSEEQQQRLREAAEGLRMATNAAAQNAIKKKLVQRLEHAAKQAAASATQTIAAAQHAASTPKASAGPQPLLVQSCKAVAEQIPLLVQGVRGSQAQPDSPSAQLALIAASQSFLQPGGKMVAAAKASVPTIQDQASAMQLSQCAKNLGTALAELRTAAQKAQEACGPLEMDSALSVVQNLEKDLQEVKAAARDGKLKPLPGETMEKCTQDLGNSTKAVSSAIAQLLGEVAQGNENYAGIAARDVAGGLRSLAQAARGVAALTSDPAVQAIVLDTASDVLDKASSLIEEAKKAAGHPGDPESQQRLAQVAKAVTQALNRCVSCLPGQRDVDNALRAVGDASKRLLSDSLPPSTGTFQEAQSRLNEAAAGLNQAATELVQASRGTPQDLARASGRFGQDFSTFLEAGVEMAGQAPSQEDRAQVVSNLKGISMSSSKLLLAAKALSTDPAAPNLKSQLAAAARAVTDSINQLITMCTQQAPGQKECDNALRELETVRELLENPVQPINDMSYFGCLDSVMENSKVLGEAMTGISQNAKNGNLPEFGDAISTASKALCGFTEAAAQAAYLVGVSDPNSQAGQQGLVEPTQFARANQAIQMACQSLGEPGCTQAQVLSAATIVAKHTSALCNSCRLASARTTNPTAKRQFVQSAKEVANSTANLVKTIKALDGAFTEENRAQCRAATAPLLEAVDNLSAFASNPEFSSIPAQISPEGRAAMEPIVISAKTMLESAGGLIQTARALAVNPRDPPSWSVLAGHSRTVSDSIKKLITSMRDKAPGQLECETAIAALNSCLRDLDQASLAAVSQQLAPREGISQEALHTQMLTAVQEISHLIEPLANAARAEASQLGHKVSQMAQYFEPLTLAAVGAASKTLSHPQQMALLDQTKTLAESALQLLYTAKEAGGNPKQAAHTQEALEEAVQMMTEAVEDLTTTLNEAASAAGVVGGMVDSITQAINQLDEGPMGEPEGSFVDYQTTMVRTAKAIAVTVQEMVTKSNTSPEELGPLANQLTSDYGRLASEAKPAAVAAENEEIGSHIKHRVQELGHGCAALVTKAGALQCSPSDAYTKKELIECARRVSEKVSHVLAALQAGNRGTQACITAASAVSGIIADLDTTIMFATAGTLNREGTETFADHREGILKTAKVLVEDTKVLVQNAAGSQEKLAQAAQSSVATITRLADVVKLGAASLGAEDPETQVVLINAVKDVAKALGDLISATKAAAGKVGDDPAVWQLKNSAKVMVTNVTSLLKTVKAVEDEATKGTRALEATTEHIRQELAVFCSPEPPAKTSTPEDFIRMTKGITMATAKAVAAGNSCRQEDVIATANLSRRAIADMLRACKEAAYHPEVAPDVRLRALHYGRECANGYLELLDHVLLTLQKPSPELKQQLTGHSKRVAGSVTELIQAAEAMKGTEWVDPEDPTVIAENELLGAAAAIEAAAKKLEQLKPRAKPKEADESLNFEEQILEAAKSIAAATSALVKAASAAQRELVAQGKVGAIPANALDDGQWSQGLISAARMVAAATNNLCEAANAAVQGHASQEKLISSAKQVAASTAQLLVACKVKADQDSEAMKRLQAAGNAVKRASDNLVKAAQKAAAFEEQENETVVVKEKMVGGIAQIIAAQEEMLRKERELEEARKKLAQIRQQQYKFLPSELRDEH
Chain of UniProt Q00610 (Q00610 whole entry): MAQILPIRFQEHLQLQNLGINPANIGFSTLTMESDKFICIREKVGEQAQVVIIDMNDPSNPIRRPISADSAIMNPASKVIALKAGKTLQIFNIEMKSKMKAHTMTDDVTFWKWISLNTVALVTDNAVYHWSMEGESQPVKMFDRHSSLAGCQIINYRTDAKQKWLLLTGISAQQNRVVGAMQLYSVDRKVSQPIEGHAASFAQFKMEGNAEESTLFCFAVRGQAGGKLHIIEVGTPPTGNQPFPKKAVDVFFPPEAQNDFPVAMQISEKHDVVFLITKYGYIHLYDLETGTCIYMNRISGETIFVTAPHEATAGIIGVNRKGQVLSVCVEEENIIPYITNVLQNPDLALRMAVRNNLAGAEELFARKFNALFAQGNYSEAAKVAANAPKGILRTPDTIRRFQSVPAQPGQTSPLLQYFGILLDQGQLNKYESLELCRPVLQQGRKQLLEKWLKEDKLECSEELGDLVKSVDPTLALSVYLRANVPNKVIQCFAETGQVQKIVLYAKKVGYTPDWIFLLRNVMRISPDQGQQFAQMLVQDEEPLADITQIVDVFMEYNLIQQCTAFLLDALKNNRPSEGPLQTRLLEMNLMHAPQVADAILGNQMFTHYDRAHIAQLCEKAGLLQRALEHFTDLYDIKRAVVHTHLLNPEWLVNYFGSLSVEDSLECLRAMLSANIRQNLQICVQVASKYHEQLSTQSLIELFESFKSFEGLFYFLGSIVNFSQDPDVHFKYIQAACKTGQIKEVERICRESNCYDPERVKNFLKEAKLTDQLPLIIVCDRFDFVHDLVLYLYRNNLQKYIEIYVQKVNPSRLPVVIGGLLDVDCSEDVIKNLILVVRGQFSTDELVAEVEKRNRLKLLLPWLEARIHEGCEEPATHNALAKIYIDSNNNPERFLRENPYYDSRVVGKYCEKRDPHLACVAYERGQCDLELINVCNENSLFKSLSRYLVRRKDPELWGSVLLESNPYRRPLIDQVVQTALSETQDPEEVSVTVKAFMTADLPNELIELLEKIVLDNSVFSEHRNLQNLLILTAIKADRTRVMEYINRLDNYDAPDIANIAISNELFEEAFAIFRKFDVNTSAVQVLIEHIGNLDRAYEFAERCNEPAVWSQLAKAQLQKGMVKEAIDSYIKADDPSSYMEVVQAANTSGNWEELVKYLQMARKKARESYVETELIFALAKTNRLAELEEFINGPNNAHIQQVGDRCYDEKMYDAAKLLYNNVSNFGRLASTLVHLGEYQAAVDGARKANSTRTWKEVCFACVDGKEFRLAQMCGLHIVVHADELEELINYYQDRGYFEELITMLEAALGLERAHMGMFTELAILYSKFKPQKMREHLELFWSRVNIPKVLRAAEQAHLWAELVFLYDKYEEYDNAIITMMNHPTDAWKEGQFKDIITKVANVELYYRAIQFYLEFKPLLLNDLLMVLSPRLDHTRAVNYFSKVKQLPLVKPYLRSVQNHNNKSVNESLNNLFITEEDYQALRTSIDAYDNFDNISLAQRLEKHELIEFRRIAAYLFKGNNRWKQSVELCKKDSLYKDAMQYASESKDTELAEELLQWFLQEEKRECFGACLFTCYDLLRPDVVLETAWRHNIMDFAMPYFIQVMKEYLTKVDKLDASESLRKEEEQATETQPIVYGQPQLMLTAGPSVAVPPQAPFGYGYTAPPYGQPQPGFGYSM
Chain of UniProt P09543 (P09543 whole entry): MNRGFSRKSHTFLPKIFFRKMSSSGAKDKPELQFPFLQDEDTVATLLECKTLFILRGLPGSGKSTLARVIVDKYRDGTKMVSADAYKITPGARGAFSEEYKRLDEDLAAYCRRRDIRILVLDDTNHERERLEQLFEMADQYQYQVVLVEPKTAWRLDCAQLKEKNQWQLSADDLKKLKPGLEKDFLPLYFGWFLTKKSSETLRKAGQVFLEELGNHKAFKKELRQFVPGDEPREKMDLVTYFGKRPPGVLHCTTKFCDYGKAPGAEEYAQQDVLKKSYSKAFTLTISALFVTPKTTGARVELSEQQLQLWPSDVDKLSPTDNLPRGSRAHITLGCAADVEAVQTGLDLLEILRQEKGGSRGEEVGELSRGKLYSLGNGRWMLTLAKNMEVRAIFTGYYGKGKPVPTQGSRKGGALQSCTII

Lysine labeling ratio R10:1, active:
PA2G4 (lysine site: K288) (UniProt Q9UQ80) 0.997
UniProt P52803 (lysine site: K166) 0.58
FASN (lysine site: K41) (UniProt P49327) 0.712
CCT7 (lysine site: K250) (UniProt Q99832) 1.57
UniProt Q15046 (lysine site: K479) 1.78
FZD1 (lysine site: K384) (UniProt Q9UP38) 0.938
CLTC (lysine site: K1264) (UniProt Q00610) 1.58
UniProt Q8WXD0 (lysine site: K130) 1.74
UniProt P61353 (lysine site: K98) 1.21
PPT1 (lysine site: K174) (UniProt P50897) 1.29
CCT2 (lysine site: K284) (UniProt P78371) 1.69
UniProt P60842 (lysine site: K238) 1.54
TLN1 (lysine site: K1171) (UniProt Q9Y490) 1.76
FLOT1 (lysine site: K54) (UniProt O75955) 0.737
MET (lysine site: K380) (UniProt P08581) 1.21

Lysine labeling ratio R10:1, inactive:
CACNA2D1 (lysine site: K649) (UniProt P54289) 10.1
KTN1 (lysine site: K1240) (UniProt Q86UP2) 5.6
CELSR2 (lysine site: K1846) (UniProt Q9HCU4) 3.09
CNP (lysine site: K101) (UniProt P09543) 2.62
UniProt Q92729 (lysine site: K388) 3.11
SMOC1 (lysine site: K308) (UniProt Q9H4F8) 4.95
TFRC (lysine site: K180) (UniProt P02786) 2.39
LAMC1 (lysine site: K1191) (UniProt P11047) 2.51
L1CAM (lysine site: K62) (UniProt P32004) 2.25
SUB1 (lysine site: K68) (UniProt P53999) 8.07
UniProt P60842 (lysine site: K146) 3.63
UniProt P61077 (lysine site: K8) 3.43
NPR3 (lysine site: K208) (UniProt P17342) 5.04
ARL6IP5 (lysine site: K158) (UniProt O75915) 2.7
UniProt Q8WXI7 (lysine site: K14239) 4.55
RPLP2 (lysine site: K25) (UniProt P05387) 2.1
DDX5 (lysine site: K391) (UniProt P17844) 10.4
MELTF (lysine site: K544) (UniProt P08582) 2.25
VIM (lysine site: K313) (UniProt P08670) 10.6
AGRN (lysine site: K1589) (UniProt O00468) 5.07
UniProt P16144 (lysine site: K219) 4.33
UniProt P06576 (lysine site: K522) 3.5
TLN1 (lysine site: K1332) (UniProt Q9Y490) 5.83
PGK1 (lysine site: K361) (UniProt P00558) 3.45
ITGB1 (lysine site: K163) (UniProt P05556) 2.37
